For 20 compounds, activity change, negative = inhibition results are on record in PubChem BioAssay AID1259421 (Broad Institute, 2018).

Values joined by “and” are separate entries in the source; they are usually repeats but may differ in a detail not shown here. Identical values can stand only once. The campaign covered roughly 6,400 compounds. About 610 (9.5%) were called active. Rule as the data show it: active = activity change below about -70%; inconclusive = no clear call, values can overlap the other calls; inactive = above that. The entries come from a sample that favours actives as a whole. Some structures have more than one record in an assay (separate samples or runs), and their calls can disagree. Where a SMILES comes first, the peptide text is derived from it. The star is where a group is joined. Cbz = O=C(OCc1ccccc1)*

A short description of the assay: Toxoplasma gondii ME49Luc growth in HeLa cells, luciferase, no IFN-y, primary screen (AID 1259421). Particulars: T. gondii ME49Luc in HeLa, 72 h, stronger effect = lower value, concentration not given here.
For `CON(C)C(=O)N1N=C(c2cc(F)ccc2F)S[C@@]1(CCCN)c1ccccc1`, the activity change, negative = inhibition was -53.7% (inactive).
Next, `C[C@]12CCC(=O)C=C1C=CC1C2CC[C@@]2(C)C1CC[C@@]21CCC(=O)O1` (stereo not given in full): 4.56% (inactive) and -4.95% (inactive).
Next, `O=C(O)CN(CCN(CC(=O)O)CC(=O)O)CC(=O)O`: 1.89% (inactive).
The same measure for `CCCCCCCCCCCCCC[C@@H](O)[C@@H](O)[C@@H](N)CO`: 24.8% (inactive).
On to `CCn1c(=O)c(-c2ccn[nH]2)cc2c(C)nc(N)nc21`, for which the activity change, negative = inhibition is -57.4% (inactive).
The same measure for `Cc1c(N)cccc1Cn1ccc(OCCc2cccs2)cc1=O`: 1.77% (inactive); for `CC(=O)O[C@]1(C(C)=O)CC[C@H]2[C@@H]3C=CC4=CC(=O)CC[C@]4(C)[C@H]3CC[C@@]21C`: 8.87% (inactive); for `CC(C)C[C@@H](C=O)NC(=O)[C@H](CC(C)C)NC(=O)[C@H](CC(C)C)NC(=O)OCc1ccccc1` (Cbz-Leu-Leu-Leu-aldehyde): -62.8% (inactive) and -91.5% (active).
With `CC1(C)Oc2ccc(C#N)cc2[C@H](N2CCCC2=O)[C@H]1O` (racemic), the activity change, negative = inhibition is 17% (inactive).
Consider `CC1CC2C3CCC4=CC(=O)C=CC4(C)C3(F)C(O)CC2(C)C1(O)C(=O)CO` (stereo not given), for which the activity change, negative = inhibition was -10.3% (inactive).
Next, `NC(=O)C1CSSCCC(=O)NC(CCCCN=C(N)N)C(=O)NCC(=O)NC(CC(=O)O)C(=O)NC(Cc2c[nH]c3ccccc23)C(=O)N2CCCC2C(=O)N1` (stereo not given): 1.76% (inactive); `COC1CCC(N(C(=O)C2CCC(C)CC2)c2cc(C3=CCCCC3)sc2C(=O)O)CC1` (stereo not given): 5.25% (inactive).
The same measure for `N#Cc1ccc(C(c2ccc(C#N)cc2)n2cncn2)cc1`: 0.399% (inactive); for `CCOC(=O)[C@H](CCc1ccccc1)N[C@H]1CCCN2CCC[C@H](C(=O)O)N2C1=O`: -4.74% (inactive).
Regarding `Cc1ccc(/C=C2/CNC/C(=C\c3ccc(C)cc3)C2=O)cc1`, the activity change, negative = inhibition is -85.7% (active).
The same measure for `Cn1c(O)c(C2=c3ccccc3=NC2=O)c2ccccc21`: 13.5% (inactive); for `N#CC(c1ccnc(OCc2ccc(CN3CCOCC3)cc2)n1)c1nc2ccccc2s1` (stereo not given): -29.2% (inactive).
The same measure for `CCCn1c(=O)[nH]c(=O)c2[nH]cnc21`: 6.86% (inactive); for `CCCCCCCCCCCCCCCC[N+](C)(C)CCN(Cc1ccc(OC)cc1)c1ncccn1`: -80.9% (active).
The same measure for `COc1cc(N)c(Cl)cc1C(=O)N[C@@H]1CCN(CCCOc2ccc(F)cc2)C[C@@H]1OC`: 6.27% (inactive).
